High-throughput results: PubChem BioAssay, several laboratories
Sa ugtP lethal: growth inhibition of ugtP-null S. aureus, primary screen, RN4220 ugtP deletion, OD600. 16 h. growth inhibition, % (concentration not given with the values). 0.54% of 330,000 active; in the data active = growth inhibition above about 68%;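 also: plate controls were untreated wells for no effect and antibiotic for full effect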
SARS 3CLpro inh: SARS-CoV 3CLpro protease inhibitors, primary screen, biochemical, quenched FRET | inhibition, % at 6 µM | 0.14% of 290,000 active | recombinant SARS-CoV 3CLpro, quenched FRET peptide cleavage | Replicase polyprotein 1ab (Severe acute respiratory syndrome coronavirus), P0C6X7 | AID 1706, 2009; in the data active = inhibition above about 12%
BJeLR lethal: MLPCN primary cell-based screen for lethality selective to Ras in HRASV12 cells. 0.17% of 300,000 active. BJeLR (HRASV12) viability, CellTiter-Glo ATP luminescence, 48 h. inhibition, % (concentration not given with the values). AID 1554, 2009; in the data active = inhibition above about 50%; inconclusive = no clear call, values can overlap the other calls
RN4220 kill: growth inhibition of S. aureus RN4220, primary screen, OD600 | 0.33% of 330,000 active | AID 1259311, 2017 | inhibition, % (concentration not given with the values) | 16 h; in the data active = inhibition above about 85%;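 also: plate controls were untreated cells for no effect and reference antibiotic for full effect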
PfHsp40 rescue: rescue of yeast from PfHsp40 toxicity, primary screen, S. cerevisiae, ATP luminescence | 0.68% of 340,000 active | AID 504582, 2011 | S. cerevisiae expressing PfHsp40, growth rescue | growth rescue, % at 12.5 µM; in the data active = growth rescue above about 28%, passing the limit was not always enough; inconclusive = no clear call, values can overlap the other calls;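 also: yeast W303a lacking pdr1 and pdr3 grown in galactose medium; growth measured after three days at 30 °C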
* marks the source's active call; other numbers are inactive results; ? = inconclusive; . = not tested or not shown. A selection: hits, their analogues and other compounds. The true share with any hit is near 1.3%.

SMILES	Sa ugtP lethal	SARS 3CLpro inh	BJeLR lethal	RN4220 kill	PfHsp40 rescue
O/C(=C\Sc1nnc(Cc2ccccc2)o1)c1ccc(Br)cc1	-3	6	17	5	-1
CCCOc1ccc(C2C(C(=O)c3cc4ccccc4o3)=C(O)C(=O)N2c2cc(C)on2)cc1OC (stereo unspecified)	100*	9	-3	99*	1
COCCCNC(=O)c1ccc2c3c(onc13)-c1ccccc1C2=O	18	8	51*	80	2
Cn1cnc([N+](=O)[O-])c1Sc1nc(N)nc2c1ncn2Cc1ccccc1	8	.	.	6	-1
CCCCCCn1c2c(c(=N)c3c1CCC3)CCC2	2	2	0	3	0
C=C1c2cccc(O)c2C(=O)C2C(=O)[C@]3(O)C(=O)C(C(N)=O)C(=O)C(N(C)C)C3C(O)C12 (stereo partly specified)	89	.	.	100*	.
CC(=O)NC(c1cc(Cl)c2cccnc2c1O)C1CC1 (stereo unspecified)	36	.	.	17	7
N#Cc1ccc(-c2cccs2)nc1SCc1cccnc1	-6	1	51*	3	.
c1ccc(-c2ccc(-c3nc(-c4ccccn4)no3)cc2)cc1	1	7	81*	25	-1
Clc1ccccc1C(c1ccccc1)(c1ccccc1)n1ccnc1	46	6	1	26	173*
CNCC(CC1CCCCC1)NCC(CC(C)C)NCCc1cccc(C(F)(F)F)c1 (stereo unspecified)	86	.	.	89*	.
COc1cccc(NC(=O)CSc2nc3ccccc3cc2Cc2ccccc2)c1	14	4	-1	-5	2
Cc1ccc(OCCC(=O)OCC(=O)NC(=O)NCc2ccccc2)cc1	6	.	3	3	2
CCOc1ccc(CC(=O)C2C(=O)CC(C)(C)CC2=O)cc1OCC	-1	2	-10	4	-3
COc1cc(OC)c(OC)cc1C=NNC(=O)C[n+]1ccccc1	3	.	.	3	.
CC(=O)N1c2ccc(C)cc2Sc2c1ccc1ccccc21	70	.	.	4	30*
O=c1c2ccccc2nc(SCc2cccc(F)c2)n1-c1cccc(S(=O)(=O)N2CCCC2)c1	94*	3	-1	97*	-1
Cn1cnc([N+](=O)[O-])c1S(=O)(=O)Oc1ccc(Cl)cc1	43	.	.	34	233*
COc1cc(CN=C(C)c2c(O)n(C)c(=O)n(C)c2=O)cc(OC)c1	6	3	-1	4	1
COc1cc([N+](=O)[O-])cc(/C=N/NC(=O)C(O)(c2ccccc2)c2ccccc2)c1O	.	-3	-4	.	30*
CCCCN(C)S(=O)(=O)c1ccc(C(=O)Nc2nnc(C3=COCCO3)o2)cc1	4	5	0	14	0
COc1ccc(-n2c(-c3ccc(Cl)cc3)c[n+]3c2CCc2ccccc2-3)cc1	-15	4	1	0	4
CC1CN(C)C(C)CC1OC(=O)C(c1ccccc1)c1ccccc1 (stereo unspecified)	86*	.	0	1	.
FC(F)(F)Sc1ccc(NC(=S)NCc2ccccc2)cc1	53	7	-3	52	148*
COC(=O)c1ccc(-c2ccco2)n1Cc1nc(-c2ccc(OC)c(OC)c2)oc1C	12	0	3	-12	2
SMILES	Sa ugtP lethal	SARS 3CLpro inh	BJeLR lethal	RN4220 kill	PfHsp40 rescue
CCC[C@@H](CNC)NC[C@H](Cc1ccccc1)NCCCCc1ccccc1	.	0	5	.	-1
N#C/C(=C\Nc1ccccc1O)c1nc2ccccc2o1	13	3	-5	1	452*
CCOC(=O)c1sc(-c2ccccc2)cc1N	11	1	9	9	1
O=C(C=Cc1ccccc1O)c1ccccc1O	-8	.	.	33	19
CCn1c(O)c(/C=C/C=C/C=Nc2ccccc2)sc1=S	-4	0	0	7	-1
COc1cc(C(=O)O)c2c(c1C)OC(=O)c1c(C)cc(O)c(C=O)c1O2	-4	.	-5	3	86*
c1ccc(-c2cc(-c3ccccc3)[n+](-c3ccccc3)c(-c3ccccc3)c2)cc1	-2	-2	15	5	-1
O=C(Nc1nnc(-c2ccco2)o1)c1ccc(Cl)s1	2	-5	13	18	2
CCCSc1ccc([C@H]2N[C@@](C)(C(=O)OC)[C@H]3C(=O)N(C)C(=O)[C@@H]23)cc1	.	.	11	.	-2
CCOc1ccc(C(NC(C)=O)c2ccc(OC)c(OC)c2)cc1 (stereo unspecified)	1	0	-12	1	?
CCCC(=O)NC(=S)Nc1ccc(S(=O)(=O)Nc2ccc(OCC)cc2)cc1	88*	4	-8	7	0
c1ccc(N2CCN(Cc3ccnc4ccccc34)CC2)cc1	3	-4	30	4	0
CCCNC(=O)c1ccc2c(=O)c(O)c(-c3cccc(Br)c3)[nH]c2c1	3	.	5	8	182*
O=C(NCc1cccnc1)c1ccc([N+](=O)[O-])cc1	12	1	-3	5	0
Cc1c(CCC(=O)O)c(=O)oc2c(C)c3occ(-c4ccc(Br)cc4)c3cc12	6	0	-3	50	-1
COc1ccccc1Nc1nc(N)nc(CCl)n1	.	5	-3	.	-1
COc1ccc(OC)c(-c2csc(NC(=O)C3=NN(c4ccccc4)C(=O)CC3)n2)c1	18	1	-1	21	1
CCC1OC(=O)C(C)C(OC2C[C@@](C)(OC)C(O)C(C)O2)C(C)C(OC2OC(C)CC(N(C)C)C2O)[C@](C)(OC)CC(C)C(=O)C(C)C(O)[C@]1(C)O (stereo partly specified)	100*	.	.	101*	.
Cc1ccc(S(=O)(=O)N2[C@@H](c3ccc(C#N)cc3)C(C(=O)O)=C[C@H]2CC2CCCC2)cc1	-11	.	.	7	2
C=CCC[C@@H](Cc1ccc(F)cc1)C(=O)OC[C@@H]1CCCN1C(=O)[C@@H](CC=C)CC(=O)N[C@@H](CO)Cc1ccccc1	.	.	.	.	41*
Cc1cc(C)c(C)c(OCCOCCN2CCN(C)CC2)c1	1	-4	-1	2	123*
CCN1CCCC1CNC(=O)c1cc(S(=O)(=O)N(C)C)ccc1Cl (stereo unspecified)	5	-1	-5	-2	3
COc1ccc2c(c1)c1nnc(SCC(=O)N3C(C)CCCC3C)nc1n2C (stereo unspecified)	-2	4	-5	3	0
COc1ccc(/C=C2/N=C(SC3CCOC3=O)N(c3cccc(OC)c3)C2=O)cc1 (stereo unspecified)	-18	3	-3	7	0
Cc1[nH]n(-c2ccccc2)c(=O)c1C(=O)c1ccc(Cl)cc1	17	6	7	27	96*
COc1ccc(-n2sc3c(c2=S)-c2cc(OC)ccc2NC3(C)C)cc1	84*	2	-1	-5	1
COc1ccc2c(C)nc(Nc3nc(-c4ccccc4)cc(=O)[nH]3)nc2c1	5	0	58*	28	0
O=C1C=C(NC(=O)Nc2ccc(Cl)c(Cl)c2)CCC1	100*	-4	1	100*	0
